Data published in PubChem BioAssay (NCI).
About 79,000 compounds went through this panel and 15% of them were active in at least one assay; those are over-represented in the sample as a whole. Unmarked numbers belong to inactive results. Calls of active or inactive are those of the source. Rule as the data show it: active = growth inhibition above about 70%; inactive = the rest.

Legend:
[1] = NCI Yeast Anticancer Drug Screen. Data for the rad50 strain (AID 155);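 also: 0% = growth of vehicle-only cultures of the same strain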; conditions: S. cerevisiae rad50 strain growth inhibition, hits give high values
Summary of the method: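 Readout: growth inhibition relative to vehicle-treated cultures. Compound exposure was carried out in a genetically defined yeast strain deficient in DNA damage repair.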

[2] = NCI Yeast Anticancer Drug Screen. Data for the mec2-1 strain (AID 157); conditions: S. cerevisiae mec2-1 strain, hits give high values
Summary of the method: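 Test agents were screened against the mec2-1 yeast strain, with defined DNA repair or cell cycle alteration. Growth was scored as inhibition against vehicle-only controls.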

[3] = NCI Yeast Anticancer Drug Screen. Data for the sgs1 mgt1 strain (AID 161);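 also: 0% = growth of cultures given vehicle only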; conditions: S. cerevisiae sgs1 mgt1 strain, hits give high values
Summary of the method: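 Inhibition of yeast growth, normalised to vehicle-treated controls, is reported for a strain bearing genetic alterations in DNA damage repair.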

[4] = NCI Yeast Anticancer Drug Screen. Data for the cln2 rad14 strain (AID 165);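 also: 0% = growth equal to vehicle treated cultures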; conditions: S. cerevisiae cln2 rad14 strain, hits give high values
Summary of the method: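 Growth of compound-exposed yeast (cln2 rad14 genotype) measured and expressed as inhibition relative to vehicle.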

[5] = NCI Yeast Anticancer Drug Screen. Data for the bub3 strain (AID 167); conditions: S. cerevisiae bub3 mutant strain, hits give high values
Summary of the method: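 Readout: yeast growth inhibition, expressed relative to vehicle-only wells. The test organism is a mutant strain from a panel with lesions in DNA repair or checkpoint genes.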

[6] = NCI Yeast Anticancer Drug Screen. Data for the mlh1 rad18 strain (AID 175); conditions: S. cerevisiae mlh1 rad18 strain growth inhibition, hits give high values
Summary of the method: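 In this whole-cell yeast screen, a strain with altered DNA damage repair is challenged with compound, and its growth is measured against matched vehicle-treated controls.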

[7] = at 5.0 µM (retest, dose inferred, filed as 0.5)
[8] = at 50.0 µM (retest, dose inferred, filed as 5.0)

Compound	growth inhibition [1, 7]	growth inhibition [1, 8]	growth inhibition ([1]; at 50.0 µM)	growth inhibition [2, 7]	growth inhibition [2, 8]	growth inhibition ([2]; at 50.0 µM)	growth inhibition [3, 7]	growth inhibition [3, 8]	growth inhibition ([3]; at 50.0 µM)	growth inhibition [4, 7]	growth inhibition [4, 8]	growth inhibition ([4]; at 50.0 µM)	growth inhibition [5, 7]	growth inhibition [5, 8]	growth inhibition ([5]; at 50.0 µM)	growth inhibition [6, 7]	growth inhibition [6, 8]	growth inhibition ([6]; at 50.0 µM)
COC(=O)C(=O)C(C(=O)C(=O)Nc1ccc(C)cc1C)c1nc2ccccc2[nH]c1=O (configuration not stated)	21%	21%	17%	8%	8%	20.8%	-2%	-2%	39.2%	5%	5%	-57.3%	-6%	-6%	34%	7%	7%	49.8%
CCCC#CC(O)(C(=O)OC1CCN(C)CC1)C1CCCCC1 (configuration not stated)	34%	55%	63.5%	36%	53%	45.1%	12%	69%	65.9%	41%	55%	53.5%	23%	56%	58%	46%	79% (active)	53.5%
COc1ccc(C2CC(=O)CC(=O)C2)cc1	-6%	-23%	65.2%	5%	-8%	10.1%	-7%	2%	32.5%	-64%	-20%	-3.35%	-25%	-15%	16%	-12%	0%	55.5%
COC(=O)CSc1n[nH]c(-c2ccc(O)c([N+](=O)[O-])c2)n1	17%	47%	53.9%	31%	56%	53.2%	25%	71% (active)	75.6% (active)	40%	57%	65.5%	35%	51%	53%	30%	57%	57.4%
Cc1ccc(S(=O)(=O)OCCc2ccc(Cl)cc2)cc1	-10%	-21%	-19.6%	-11%	-13%	-10.3%	-6%	41%	-10.4%	-15%	-20%	-16.5%	9%	22%	71.2% (active)	-14%	-12%	-7.75%
CCOC(=O)c1ccc(N=Cc2cc(Cl)cc(Cl)c2O)cc1	67%	99% (active)	86.7% (active)	72% (active)	100% (active)	88.5% (active)	28%	84% (active)	91% (active)	37%	85% (active)	78.9% (active)	62%	96% (active)	87.2% (active)	52%	100% (active)	84.5% (active)
C(=NCCc1ccccc1)c1ccccc1B1OB(c2ccccc2C=NCCc2ccccc2)OB(c2ccccc2C=NCCc2ccccc2)O1	94% (active)	99% (active)	99.6% (active)	93% (active)	100% (active)	99.8% (active)	90% (active)	99% (active)	99.7% (active)	77% (active)	98% (active)	99.3% (active)	79% (active)	99% (active)	99.7% (active)	92% (active)	99% (active)	99.5% (active)
COc1ccc(C2COc3c(ccc(O)c3O)C2)cc1OC (configuration not stated)	-14%	28%	25.2%	1%	55%	43.6%	-3%	66%	40.1%	0%	41%	55.7%	0%	26%	32.9%	0%	74% (active)	40.2%
CN(C)c1ccc(C(O)(Cc2cccnc2)c2ccc(N(C)C)cc2)cc1	-3%	2%	39.2%	-4%	6%	36.8%	-2%	4%	53%	-1%	-4%	13.3%	-3%	1%	72% (active)	-5%	8%	54.9%
COc1ccc(C2=C(Cl)C(=O)N(c3ccc(OC)cc3)C(=O)C2(Cl)Cl)cc1	8%	82% (active)	85.6% (active)	-10%	87% (active)	97.8% (active)	9%	88% (active)	67.1%	-4%	42%	56.8%	-8%	84% (active)	94.9% (active)	6%	71% (active)	95.8% (active)
c1ccc2c(Nc3ccc(Oc4ccc(Nc5c6ccccc6nc6ccccc56)cc4)cc3)c3ccccc3nc2c1	50%	99% (active)	82.8% (active)	8%	100% (active)	6.6%	31%	99% (active)	-22.9%	6%	99% (active)	6.45%	10%	99% (active)	-1.8%	20%	99% (active)	10.3%
Cc1ccc(CC2(C(=O)O)Cc3ccc(C)cc3C2)cc1 (configuration not stated)	-1%	100% (active)	78.3% (active)	-12%	100% (active)	86.3% (active)	-10%	100% (active)	89.3% (active)	1%	100% (active)	91.2% (active)	6%	100% (active)	91% (active)	5%	99% (active)	92.3% (active)
Cc1cc[n+](C2CCC3(C)C(=CCC4C3CCC3(C)C(C(C)CCCC(C)C)CCC43)C2)cc1 (configuration not stated)	91% (active)	97% (active)	95.8% (active)	16%	98% (active)	96% (active)	69%	98% (active)	98% (active)	26%	97% (active)	64.3%	75% (active)	97% (active)	96.2% (active)	71% (active)	97% (active)	97.7% (active)
CC(C)NC(=O)OCc1c2c(n(C)c1COC(=O)NC(C)C)-c1ccccc1CC2	77% (active)	97% (active)	98.2% (active)	14%	98% (active)	98.6% (active)	13%	97% (active)	98.4% (active)	-5%	97% (active)	97.8% (active)	4%	98% (active)	97.6% (active)	26%	96% (active)	98.2% (active)
C=CC(=O)Oc1ccccc1/C=C/C(=O)CCCCCC	37%	95% (active)	96.5% (active)	4%	98% (active)	97.5% (active)	14%	88% (active)	97.5% (active)	-2%	72% (active)	62.8%	0%	95% (active)	83.1% (active)	4%	95% (active)	96% (active)
Cc1c(NC(=O)/C(=N/NC(=S)N=N)C2C(=O)CC(C)(C)CC2=O)c(O)c2ccccc2c1O	14%	98% (active)	95.3% (active)	7%	99% (active)	81.2% (active)	7%	99% (active)	84.8% (active)	-1%	99% (active)	47%	16%	98% (active)	90.9% (active)	9%	98% (active)	93% (active)
COc1ccccc1C(=O)c1c(C(=O)O)ccc2ccccc12	-2%	-17%	3.8%	-6%	-28%	6.9%	-3%	-25%	7.75%	-17%	-3%	27.6%	-10%	-5%	13.7%	-4%	-1%	48.6%
CC(C)(C)[Si](C)(C)OCC1OC(n2cc(I)c(N)nc2=O)C(O[Si](C)(C)C(C)(C)C)C1O[Si](C)(C)C(C)(C)C (configuration not stated)	48%	97% (active)	27.1%	9%	98% (active)	60.8%	85% (active)	98% (active)	36.1%	1%	51%	32.3%	9%	99% (active)	38.4%	33%	94% (active)	86.7% (active)
CCCCCCCCCCC[N+](C)(C)CCCCCC[N+](C)(C)CCCCCCCCCCC	92% (active)	98% (active)	88.6% (active)	97% (active)	99% (active)	91% (active)	99% (active)	99% (active)	90.9% (active)	96% (active)	99% (active)	90.3% (active)	99% (active)	100% (active)	88.4% (active)	97% (active)	99% (active)	90.2% (active)
